# PubChem BioAssay (Tox21)
# Several values for one entry are separate records, joined by “and”; a condition that tells them apart may be missing. Equal values may be shown once. Records with an inconclusive call do not appear. Entries that show only a call come without a potency. A structure can be active in one record and inactive in another. Activity calls are given as the source filed them. Unless noted, calls come from the whole dose curve; as a rule, active = well fitted curve in the direction sought with a large enough effect in the repeat runs; inconclusive = weak or mixed curves; inactive = no such curve, though single readings can be large; an effect the other way counts as inactive or inconclusive.
# Tests used:
# [1] = qHTS assay to identify small molecule antagonists of the glucocorticoid receptor (GR) signaling pathway - cell viability counter screen (AID 720693); note: nearly all actives have a fitted effect of over 55% in size; note: potency is the fitted concentration of half-maximal effect
# [2] = qHTS assay for identifying genotoxic compounds that show differential cytotoxicity against isogenic chicken DT40 cell lines with known DNA damage response pathways - Rev3 mutant cell line (AID 743014); note: nearly all actives have a fitted effect of over 55% in size; note: potency is the fitted concentration of half-maximal effect
# [3] = qHTS assay for identifying genotoxic compounds that show differential cytotoxicity against isogenic chicken DT40 cell lines with known DNA damage response pathways - Rad54/Ku70 mutant cell line (AID 743015); note: nearly all actives have a fitted effect of over 60% in size; note: potency is the fitted concentration of half-maximal effect
# [4] = qHTS assay to identify small molecule antagonists of the androgen receptor (AR) signaling pathway - cell viability counter screen (AID 743033; note: nearly all actives have a fitted effect of over 45% in size; note: potency is the fitted concentration of half-maximal effect)
# [5] = qHTS assay to identify small molecule antagonists of the androgen receptor (AR) signaling pathway using the MDA cell line - cell viability counter screen (AID 743041; note: nearly all actives have a fitted effect of over 45% in size; note: potency is the fitted concentration of half-maximal effect)
# Method in brief: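 In this qHTS counter assay, fluorescence intensity after CellTiter-Fluor addition indicated viability of MDA-kb2 AR-luc cells given compounds and R1881 for 16 h at 37C.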
# [6] = qHTS assay to identify small molecule antagonists of the thyroid receptor (TR) signaling pathway - cell viability counter screen (AID 743064); note: nearly all actives have a fitted effect of over 50% in size; note: potency is the fitted concentration of half-maximal effect
# Method in brief: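 Compounds were tested on GH3.TRE-Luc cells in the presence of T3 at 1 nM final. Following 23.5 h at 37 °C, cell viability was quantified by CellTiter-Fluor.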
# [7] = qHTS assay for identifying genotoxic compounds that show differential cytotoxicity against isogenic chicken DT40 cell lines with known DNA damage response pathways - wild type cell line (AID 743012); note: nearly all actives have a fitted effect of over 60% in size; note: potency is the fitted concentration of half-maximal effect
# Method in brief: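 Viability by ATP luminescence (CellTiter-Glo, 30 min RT) after 40 h compound treatment at 37 C/5% CO2, using 300 parental DNA repair-proficient DT40 cells per well.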
# [8] = target: Androgen receptor (Homo sapiens) (UniProt P10275); experiment: qHTS assay to identify small molecule agonists of the androgen receptor (AR) signaling pathway using the MDA cell line (AID 743040; note: nearly all actives have a fitted effect of over 20% in size); settings: MDA-kb2 AR-luc cells, MMTV luciferase, 16 h, stronger effect = higher value
# Androgen receptor (Homo sapiens), sequence (P10275 whole entry, looked up): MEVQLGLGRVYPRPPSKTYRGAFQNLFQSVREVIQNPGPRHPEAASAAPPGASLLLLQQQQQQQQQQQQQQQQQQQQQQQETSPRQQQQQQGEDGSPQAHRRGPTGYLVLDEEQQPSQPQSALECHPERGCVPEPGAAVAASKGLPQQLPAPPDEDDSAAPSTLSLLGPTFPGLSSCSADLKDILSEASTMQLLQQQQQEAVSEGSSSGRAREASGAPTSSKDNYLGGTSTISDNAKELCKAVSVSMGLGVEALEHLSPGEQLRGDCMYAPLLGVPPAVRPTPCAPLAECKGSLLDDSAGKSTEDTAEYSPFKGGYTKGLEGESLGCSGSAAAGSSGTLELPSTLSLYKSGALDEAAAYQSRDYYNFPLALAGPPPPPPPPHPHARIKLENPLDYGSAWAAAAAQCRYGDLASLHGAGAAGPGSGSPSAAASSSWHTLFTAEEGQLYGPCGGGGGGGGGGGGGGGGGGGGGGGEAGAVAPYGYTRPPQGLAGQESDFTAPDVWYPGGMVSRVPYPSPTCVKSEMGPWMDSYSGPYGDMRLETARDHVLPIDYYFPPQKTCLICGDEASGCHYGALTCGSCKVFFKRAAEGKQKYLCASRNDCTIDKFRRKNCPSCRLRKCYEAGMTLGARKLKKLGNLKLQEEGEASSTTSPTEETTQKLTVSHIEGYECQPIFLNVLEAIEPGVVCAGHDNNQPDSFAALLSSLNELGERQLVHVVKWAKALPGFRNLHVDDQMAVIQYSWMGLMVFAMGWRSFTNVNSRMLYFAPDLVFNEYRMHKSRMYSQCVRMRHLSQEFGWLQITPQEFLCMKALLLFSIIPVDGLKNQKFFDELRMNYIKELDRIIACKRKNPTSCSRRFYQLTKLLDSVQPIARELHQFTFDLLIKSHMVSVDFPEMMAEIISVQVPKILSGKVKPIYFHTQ
# Method in brief: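 Cell-based luciferase reporter: MDA-kb2, MMTV promoter (AR + GR response elements). 16 h compound exposure at 37C; ONE-Glo, 30 min RT, luminescence.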
# [9] = target: Androgen receptor (Homo sapiens) (UniProt P10275); experiment: qHTS assay to identify small molecule antagonists of the androgen receptor (AR) signaling pathway using the MDA cell line (AID 743042; note: nearly all actives have a fitted effect of over 55% in size; note: potency is the fitted concentration of half-maximal effect)
# Method in brief: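 MDA-kb2 cells (human breast carcinoma, stably carrying an MMTV-luciferase reporter responsive to AR and GR) were plated at 3,000 cells/well and preincubated 5 hr at 37C, then given compound plus R1881 agonist for 16 h. ONE-Glo luminescence was read.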
# [10] = target: Androgen receptor (Homo sapiens) (UniProt P10275); experiment: qHTS assay to identify small molecule agonists of the androgen receptor (AR) signaling pathway (AID 743036; active = well fitted activation curve with a large enough effect in the signal ratio in the repeat runs, with a control signal flat, not every such curve was filed as active; the % refers to the signal ratio)
# Method in brief: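 Beta-lactamase under UAS control, stably integrated in HEK293 GripTite cells, reports receptor activation. After 16 h compound treatment, cells received FRET substrate for 2 h at room temperature before fluorescence reading.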
SMILES,Potency [1],Potency [2],Potency [3],Potency [4],Potency [5],Potency [6],Potency [7],activity change ([8]; at 70.3 µM (top of the series)),Potency [9],Potency [10],activity change ([8]; at 95 µM (top of the series))
NC(=O)CN1CCCC1=O,inactive,inactive,inactive,inactive,inactive,inactive,–,–,–,–,–
CN(C)c1nc(=O)n(C2CCCCC2)c(=O)n1C,–,inactive,inactive,inactive,inactive,inactive,inactive,–,–,–,–
N#CC(c1ccccc1)c1ccccc1,inactive,inactive,inactive,inactive,–,inactive,–,–,–,–,–
O=C(O)c1nn(Cc2ccc(Cl)cc2Cl)c2ccccc12,inactive,inactive,inactive,inactive,inactive,inactive,–,1.75% (inactive) and 0.87% (inactive),inactive,–,–
CSc1nc(NC(C)C)nc(NC(C)C)n1,inactive,–,–,inactive,inactive,inactive,–,–,–,–,–
CCCCCCCC[N+](C)(CCCCCCCC)CCCCCCCC,13.8 µM (active) and 5.5 µM (active) and 11 µM (active),433 nM (active) and 686 nM (active),610 nM (active) and 273 nM (active) and 386 nM (active),3.46 µM (active) and 872 nM (active) and 3.47 µM (active),17.2 µM (active) and 2.73 µM (active) and 15.4 µM (active),inactive and 2.44 µM (active) and 6.11 µM (active),–,–,–,–,–
CCOP(=O)(O)OCC (tested in a mixture with another compound),17.2 µM (active),inactive and 85.6 nM (active),inactive and 96.1 nM (active),inactive and 17.2 µM (active),–,inactive and 7.63 µM (active),–,–,–,–,–
CS(=O)(=O)NC(=O)c1cc(Oc2ccc(C(F)(F)F)cc2Cl)ccc1[N+](=O)[O-],–,inactive,inactive,inactive,inactive,inactive,inactive,–,–,–,–
CC1(C)Cc2cccc(O)c2O1,inactive,inactive,inactive,inactive,inactive,inactive,–,–,–,–,–
CC1CC(=O)O1 (stereo not drawn),inactive,inactive,inactive,inactive,inactive,inactive,–,–,–,–,–
C[C@]12CCC(=O)C=C1CC[C@@H]1[C@@H]2CC[C@@]2(C)[C@H]1CC[C@]2(C)O,15.5 µM (active),26.6 µM (active) and 29.8 µM (active) and 26 µM (active),29.8 µM (active) and 26.6 µM (active) and 26.7 µM (active),inactive,–,inactive and 61.4 µM (active),29.8 µM (active) and 26.6 µM (active) and 21.7 µM (active),–,–,–,–
CCCCC(C#N)(Cn1cncn1)c1ccc(Cl)cc1 (stereo not drawn),inactive,60.9 µM (active) and 19.3 µM (active),60.9 µM (active),inactive,–,inactive,–,–,–,–,–
ClC(Cl)(Cl)Br,inactive,inactive,inactive,inactive,inactive,inactive,–,–,–,–,–
CCC1(c2ccc(N)cc2)CCC(=O)NC1=O (stereo not drawn),–,inactive,inactive,inactive,–,inactive,inactive,-1.61% (inactive) and 2% (inactive),inactive,inactive,–
O=NN(c1ccccc1)c1ccccc1,inactive,inactive,inactive,inactive,–,inactive,–,–,–,–,–
NN=C(N)N,inactive,–,inactive,inactive,–,inactive,inactive,–,–,–,–
CCCCCCCCCCCCCl,inactive,inactive,inactive,inactive,–,inactive,–,–,–,–,–

SMILES,Potency [1],Potency [2],Potency [3],Potency [4],Potency [5],Potency [6],Potency [7],activity change ([8]; at 70.3 µM (top of the series)),Potency [9],Potency [10],activity change ([8]; at 95 µM (top of the series))
Clc1ccc(C(Cl)(Cl)Cl)cc1,inactive,inactive,inactive,inactive,–,inactive,–,–,–,–,–
CCOP(=S)(OCC)SCn1c(=O)oc2cc(Cl)ccc21,inactive,32.9 µM (active) and 27.3 µM (active),46.4 µM (active) and 30.6 µM (active),inactive,–,inactive,27.3 µM (active),–,–,–,–
CCCCOC(=O)COC(=O)c1ccccc1C(=O)OCCCC,inactive,inactive,inactive,inactive,–,inactive,inactive,–,–,–,–
O=[N+]([O-])c1ccc(Nc2ccccc2)cc1,43.6 µM (active),54.9 µM (active) and 13.7 µM (active),30.9 µM (active) and 10.9 µM (active),38.9 µM (active),61.6 µM (active) and 61.1 µM (active),48.6 µM (active),–,–,–,–,–
c1ccc2c(c1)Nc1ccccc1S2,inactive,–,40.9 µM (active),inactive,–,inactive,–,–,–,–,–
CNC(=O)Oc1cccc2c1OC(C)(C)C2,inactive,inactive and 24.3 µM (active),inactive,inactive,–,inactive,–,1.41% (inactive),inactive,inactive,1.74% (inactive)
CCOP(=S)(OCC)SCSC(C)(C)C,inactive,inactive,inactive,inactive,–,inactive,–,–,–,–,–
Nc1ncn[nH]1,inactive,inactive,inactive,inactive,–,inactive,inactive,–,–,–,–
Cn1c(-c2ccccc2)cc(-c2ccccc2)[n+]1C,inactive,2.73 µM (active) and 864 nM (active),4.32 µM (active) and 2.43 µM (active),–,–,inactive,12.2 µM (active) and 1.37 µM (active),–,–,–,–
CCNCC,inactive,inactive,inactive,inactive,inactive,inactive,–,–,–,–,–
CC(C)(c1ccccc1)c1ccc(O)c(C(C)(C)c2ccccc2)c1,21.7 µM (active) and 24.5 µM (active),15.2 µM (active) and 8.63 µM (active),13.6 µM (active) and 9.69 µM (active),48.5 µM (active) and 49 µM (active),–,13.6 µM (active) and 12.2 µM (active),21.5 µM (active) and 9.69 µM (active),–,–,–,–
CC(O)CN(CC(C)O)CC(C)O (stereo not drawn),inactive,inactive,inactive,inactive,inactive,inactive,–,–,–,–,–
C=CC(=O)OCC(CC)(COC(=O)C=C)COC(=O)C=C,–,1.58 µM (active) and 3.06 µM (active),2.5 µM (active) and 2.43 µM (active),7.97 µM (active) and 12.3 µM (active),62.8 µM (active) and 30.6 µM (active),4.99 µM (active) and 6.86 µM (active),2.8 µM (active) and 3.06 µM (active),-11.9% (inactive),8.87 µM (active) and 6.86 µM (active),–,-11.2% (inactive)
CC1=C(C(=O)Nc2ccccc2)SCCO1,–,24.7 µM (active) and 12.2 µM (active),62.1 µM (active) and 19.3 µM (active),inactive,inactive,inactive,62.1 µM (active) and 17.2 µM (active),4% (inactive),inactive,inactive,0.0315% (inactive)
N#Cc1nn(-c2c(Cl)cc(C(F)(F)F)cc2Cl)c(N)c1S(=O)C(F)(F)F (stereo not drawn),inactive,10.6 µM (active) and 3.88 µM (active),9.44 µM (active) and 1.94 µM (active),15.6 µM (active),–,29.8 µM (active) and 61.5 µM (active),–,-9.74% (inactive),17.3 µM (active),inactive,-12% (inactive)
CNC(=S)S,inactive,inactive,inactive,inactive,inactive,inactive,–,–,–,–,–
Nc1ccc2ccccc2c1,inactive,inactive and 68.6 µM (active),inactive,inactive,–,inactive,inactive,–,–,–,–
